# Over roughly 33,000 sequences, “E-score (-0.5 to 0.5)” has its median near -0.035; the highest 2% begin near 0.35. The entries come from a sample that favours the highest values as a whole.
# Molecular target: T1, Pdr3 (UniProt P33200)
# T1 sequence: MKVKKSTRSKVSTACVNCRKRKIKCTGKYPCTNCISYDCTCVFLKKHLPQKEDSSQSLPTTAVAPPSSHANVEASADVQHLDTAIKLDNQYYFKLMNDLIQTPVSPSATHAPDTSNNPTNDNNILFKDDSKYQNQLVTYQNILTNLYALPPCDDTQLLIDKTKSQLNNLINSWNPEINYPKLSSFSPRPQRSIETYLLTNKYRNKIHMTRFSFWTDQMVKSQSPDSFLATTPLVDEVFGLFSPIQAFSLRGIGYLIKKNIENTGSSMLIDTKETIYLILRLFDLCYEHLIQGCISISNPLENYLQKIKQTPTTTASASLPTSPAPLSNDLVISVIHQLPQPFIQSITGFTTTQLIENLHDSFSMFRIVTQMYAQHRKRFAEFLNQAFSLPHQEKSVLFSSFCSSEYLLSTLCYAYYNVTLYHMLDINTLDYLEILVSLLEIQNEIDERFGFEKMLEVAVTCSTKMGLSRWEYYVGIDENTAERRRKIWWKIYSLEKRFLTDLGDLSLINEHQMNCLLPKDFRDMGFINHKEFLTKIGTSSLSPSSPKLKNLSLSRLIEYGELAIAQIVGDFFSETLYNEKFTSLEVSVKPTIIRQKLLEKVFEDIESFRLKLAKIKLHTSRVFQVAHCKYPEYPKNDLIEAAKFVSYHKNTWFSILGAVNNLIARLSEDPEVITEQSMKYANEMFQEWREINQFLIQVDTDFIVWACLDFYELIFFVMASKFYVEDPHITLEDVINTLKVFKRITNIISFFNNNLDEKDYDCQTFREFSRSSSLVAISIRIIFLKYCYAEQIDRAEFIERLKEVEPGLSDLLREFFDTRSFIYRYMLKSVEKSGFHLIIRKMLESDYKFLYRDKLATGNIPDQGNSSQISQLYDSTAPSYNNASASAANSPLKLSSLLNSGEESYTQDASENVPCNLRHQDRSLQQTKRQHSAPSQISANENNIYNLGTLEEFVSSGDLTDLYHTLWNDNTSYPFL
# Experiment: PBM E-score (8-mer binding enrichment) (E-score (-0.5 to 0.5)); higher = stronger / more preferred TF binding
# Conditions: protein concentration: 200 nM; construct: GST-full length
# Description: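 Universal 'all 10-mer' protein binding microarrays (Agilent AMADID 015681) probed with GST-tagged S. cerevisiae TFs (full-length or DBD) made by in vitro transcription/translation (PURExpress), about 100-200 nM. Bound TF was detected with fluorescent anti-GST. Each ungapped 8-mer (which stands for itself and its reverse complement) is scored by the PBM enrichment score (E-score), a modified Wilcoxon-Mann-Whitney statistic from -0.5 to +0.5, computed with the Universal PBM Analysis Suite. Scale: above 0.35 generally sequence-specific binding.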
row,Sequence,PBM E-score
1,ACGAGATC,0.00781
2,TCGCGGAA,0.404
3,ATCCGGTG,0.35
4,GCGGATAC,0.311
5,CGCTACCG,0.141
6,GCGGATCC,0.409
7,CAATCCCC,0.0676
8,CCGATCCC,0.175
9,CGCCACAA,-0.0528
10,CGACCACA,-0.0427
11,GCCGAAAA,0.276
12,AGAACCGA,0.0498
13,CTATTGAC,-0.153
14,CCTCGGCC,0.251
15,GACGCGCA,0.0698
16,CATCTACC,0.0434
17,CTCTCGTA,-0.00771
18,CTAGGGAG,-0.205
19,ACTTTCAG,-0.184
20,CTCCGGCC,0.0522
21,GGACGGCC,0.188
22,AGCATAAG,-0.0742
23,CCGGTTCC,0.426
24,AAACCTAC,-0.103

row,Sequence,PBM E-score
1,GACCGGCA,0.0622
2,ACCGCGTC,0.0777
3,AGGTCTAA,-0.0213
4,CGCGGGAC,0.444
5,GAAAACTA,0.0457
6,AGGAGTGC,-0.0635
7,CGGGGAGA,0.28
8,ACCGGAAG,0.42
9,ATCATTCC,0.281
10,GTACGGAC,0.278
11,AAGGAAAT,0.00091
12,ATAGATTA,-0.0055
13,GTAAGAAC,-0.0573
14,CCTAGACG,0.012
15,CGGAAATC,0.407
16,ATCCGGTC,0.215
17,TCGGAGAA,0.225
18,ATCTAAAC,-0.113
19,AGCTTAAG,-0.0452
20,ACACGGAA,0.438
21,ACGATTTC,0.051
22,ATAGAAAG,-0.0611
23,ATCTCAGG,0.00088
24,GGGATCCC,0.374

row,Sequence,PBM E-score
1,CCCGGCGA,0.296
2,AGACTCGG,-0.099
3,CCCAGGGG,-0.115
4,GCCCGGGC,0.427
5,CGGAAGGA,0.396
6,CGGATCGC,0.279
7,CACCGGAC,0.341
8,ATAGCTAC,-0.0621
9,ATGGAGCG,0.0393
10,TAAATTAA,0.0873
11,ACTACCGA,-0.0714
12,GGGTTGAC,0.0502
13,CTGAGGAC,-0.0292
14,ACATATTA,-0.0563
15,CCCTTCCG,0.392
16,GAAACTCC,0.0961
17,CGATTCCG,0.466
18,TCAACGAA,0.0322
19,AATTCCAA,-0.0365
20,AGAGGGCG,0.126
21,ACCGGGAC,0.318
22,ATCGGAGA,0.25
23,TCCGTCAA,0.375
24,AGTCAAAA,-0.104

row,Sequence,PBM E-score
1,ACGGAAGG,0.397
2,AGTTCCTG,-0.0933
3,CTTCCGCA,0.307
4,ATTTTCTA,-0.183
5,ACCTGACT,-0.131
6,CCCGGGTA,0.438
7,CATCCGCA,0.237
8,GTCGGCTA,0.0468
9,TTCCGCAA,0.404
10,CATGCCGG,0.36
11,AGGAATGA,-0.0139
12,AACCCCGG,0.312
13,AGGTTCCG,0.478
14,GGCACTAA,0.156
15,TAACGGAA,0.453
16,CAGGAACA,-0.0115
17,ATCCCGCC,0.322
18,TATCCCGA,0.305
19,GTCGCGAA,0.0709
20,CAGGATCG,0.0205
21,ACGGAAAA,0.403
22,CTCAGACC,-0.0888
23,GCCGGCAA,0.37

# From the supplement of paper PMC3334620
